Values without a mark were called inactive. Inconclusive results are not listed. Active and inactive are the calls of the source. The call rests on the fitted dose curve; in most records, active means well fitted curve in the direction sought with a large enough effect in the repeat runs; inconclusive means weak or mixed curves; inactive means no such curve, though single readings can be large; an effect the other way counts as inactive or inconclusive.

Drawing on PubChem BioAssay (Tox21), this text covers Potency for 22 molecules.

Assay [1] is described as follows: qHTS RealTime-Glo MT Cell Viability Assay in HEK293 cells - 0 hour (AID 1224880). Further: nearly all actives have a fitted effect of over 45% in size. Further: potency means the concentration at half of the fitted maximal effect. Summed up: (§1)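 qHTS format; HEK293 cells with NanoLuc/prosubstrate reagent, 37 C/5% CO2 for 5 h pre-dosing; compounds 23 nL in DMSO; luminescence at each time point reflects viable cells.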
For orientation: In qHTS, concentration-response curves come from the screen itself.

A short description of assay [2]: A CellTox Green Cytotoxicity Assay to monitor cytotoxicity in HEK293 cells - 32 hour (AID 1224881). Further: nearly all actives have a fitted effect of over 40% in size. Summed up: (§2)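 Each value comes from one timepoint of a single continuous run in which HEK293 cells with CellTox Green were exposed to compound for up to 40 h at 37 C, dye fluorescence rising with cell death.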
Assay [3] in a line: A CellTox Green Cytotoxicity Assay to monitor cytotoxicity in HepG2 cells - 0 hour (AID 1224882). Further: nearly all actives have a fitted effect of over 35% in size. An outline of the steps: (§3)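 Continuous culture of HepG2 cells with a membrane-impermeant DNA dye; rising fluorescence marks dead cells. Compound exposure lasted up to 40 h at 37 C, with reads every 8 h from 0 h.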
The nature of assay [4]: A CellTox Green Cytotoxicity Assay to monitor cytotoxicity in HepG2 cells - 32 hour (AID 1224883). Further: nearly all actives have a fitted effect of over 50% in size. Further: potency means the concentration at half of the fitted maximal effect. Summed up: as §3
A short description of assay [5]: A CellTox Green Cytotoxicity Assay to monitor cytotoxicity in HEK293 cells - 8 hour (AID 1224884). Further: nearly all actives have a fitted effect of over 35% in size. Summed up: as §2
Assay [6] is described as follows: qHTS RealTime-Glo MT Cell Viability Assay in HepG2 cells - 16 hour (AID 1224885). Further: nearly all actives have a fitted effect of over 50% in size. An outline of the steps:
(§4)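 Compound treatment began 5 h after plating HepG2 cells (600/well) with NanoLuc luciferase and prosubstrate. Plates stayed at 37 C for 40 h; luminescence was captured at six time points, 0 h through 40 h.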

The nature of assay [7]: qHTS RealTime-Glo MT Cell Viability Assay in HEK293 cells - 24 hour (AID 1224886). Further: nearly all actives have a fitted effect of over 50% in size. Further: potency means the concentration at half of the fitted maximal effect. Summed up:
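Quantitative high-throughput screen of the Tox21 10K library in HEK293: cells and RealTime-Glo reagents plated together, compound added at 5 h, luminescence monitored through 40 h at 37 C.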

A short description of assay [8]: qHTS RealTime-Glo MT Cell Viability Assay in HEK293 cells - 8 hour (AID 1224887). Further: top concentration of the series differs between compounds; nearly all actives have a fitted effect of over 50% in size. Summed up:
as §1

Assay [9] can be described thus: A CellTox Green Cytotoxicity Assay to monitor cytotoxicity in HEK293 cells - 16 hour (AID 1224888). Further: nearly all actives have a fitted effect of over 35% in size. Summed up: as §2
Assay [10] can be described thus: qHTS RealTime-Glo MT Cell Viability Assay in HepG2 cells - 0 hour (AID 1224889). Further: nearly all actives have a fitted effect of over 50% in size. Further: potency means the concentration at half of the fitted maximal effect. An outline of the steps: as §4

Consider `CCN(Cc1cccc(S(=O)(=O)O)c1)c1ccc(C(=C2C=CC(=[N+](CC)Cc3cccc(S(=O)(=O)O)c3)C=C2)c2ccccc2S(=O)(=O)[O-])cc1`, for which the Potency entry in assay [1], in assay [2], in assay [3], in [4], in assay [5] and in assay [6] was “inactive” in each case. Also, the Potency entry in assay [7], in [8], in assay [9] and in assay [10] was “inactive” throughout.
Take `CSCC[C@H](NC(=O)[C@H](Cc1c[nH]c2ccccc12)NC(=O)CCNC(=O)OC(C)(C)C)C(=O)N[C@@H](CC(=O)O)C(=O)N[C@@H](Cc1ccccc1)C(N)=O`: the Potency entry in assay [1], in assay [2], in assay [3], in [4], in assay [5] and in [6] was “inactive” throughout. Further, the Potency entry in [7], in assay [8], in [9] and in assay [10] was “inactive” throughout.
On to `CCCCCCCC(=O)OCCCCCC`, for which the Potency entry in assay [1], in assay [2], in assay [3], in [4], in assay [5] and in assay [6] was “inactive” throughout. In addition, the Potency result in [9] and in assay [10] was “inactive” throughout. Also, the Potency in assay [7] is 3.89 µM (active).
Consider `O=C1CC[C@@H](C(=O)O)N1`, for which the Potency entry in assay [1], in assay [2], in [3], in [4], in [5] and in assay [6] was “inactive” each time. For the same molecule, the Potency entry in assay [7], in assay [9] and in assay [10] was “inactive” in each case.
As to `Cc1oc(=O)oc1COC(=O)[C@@H]1N2C(=O)[C@@H](NC(=O)[C@H](N)c3ccccc3)[C@H]2SC1(C)C`, the Potency result in [1], in assay [2], in [3], in assay [4], in assay [5] and in assay [6] was “inactive” throughout. The Potency entry in [7], in assay [9] and in assay [10] was “inactive” in each case.
Consider `CCOC(=O)c1c(N)sc2c1CCN(Cc1ccccc1)C2`, for which the Potency entry in assay [1], in assay [2], in assay [3], in [4], in assay [5] and in assay [6] was “inactive” in each case. The Potency entry in [9] and in assay [10] was “inactive” in each case. Besides, the Potency in [7] was 19 µM (active).
In the case of `O=C(NS(=O)(=O)/C=C/c1ccccc1)c1ccc(F)cc1Cl`, the Potency in [1] was 12.3 µM (active); in assay [4], 54.9 µM (active); in assay [10] it was 19.5 µM (active). Also, the Potency entry in assay [2], in assay [3], in [5], in assay [6], in [7] and in [8] was “inactive” in each case. Further, the Potency result in [9] was “inactive”.
With `Cc1ccc(Nc2c(F)cccc2Cl)c(CC(=O)O)c1`, the Potency result in assay [1], in assay [2], in assay [3], in [4], in assay [5] and in assay [6] was “inactive” each time. Further, the Potency result in assay [7], in [8], in [9] and in assay [10] was “inactive” throughout.
For `O=C(Nc1ccc(C(=O)O)c(O)c1)c1ccccc1`, the Potency result in assay [1], in [2], in assay [3], in assay [4], in assay [5] and in [6] was “inactive” each time. Besides, the Potency entry in [7], in [9] and in [10] was “inactive” each time.
Take `CCSC(=O)N(CC)CC`: the Potency result in [1], in assay [2], in assay [3], in assay [4], in [5] and in [6] was “inactive” each time. Further, the Potency entry in [7], in assay [9] and in assay [10] was “inactive” each time.
For the molecule `C=CC(=O)O`, the Potency entry in [1], in assay [2], in assay [3], in [4], in [5] and in assay [6] was “inactive” each time. The Potency entry in [7], in assay [9] and in assay [10] was “inactive” each time.
Regarding `CC(CO)(CO)C(=O)O`, the Potency result in [1], in assay [2], in assay [3], in [4], in assay [5] and in assay [6] was “inactive” in each case. Moreover, the Potency entry in [7], in assay [8], in [9] and in assay [10] was “inactive” each time.
In the case of `O=C1OC(=O)c2c(Br)c(Br)c(Br)c(Br)c21`, the Potency entry in assay [1], in assay [2], in assay [3], in [4], in [5] and in [6] was “inactive” in each case. In addition, the Potency result in assay [7], in [8], in assay [9] and in [10] was “inactive” in each case.
As for `O=C(O)c1cccc(Oc2ccccc2)c1`, the Potency entry in assay [1], in [2], in assay [3], in assay [4], in [5] and in assay [6] was “inactive” throughout. The Potency result in assay [7], in assay [8], in [9] and in assay [10] was “inactive” throughout.
In the case of `CC(C)COC(=O)COc1cc(Cl)c(Cl)cc1Cl`, the Potency entry in assay [1], in assay [2], in assay [3], in [4], in assay [5] and in assay [6] was “inactive” throughout. Moreover, the Potency entry in assay [7], in assay [8], in [9] and in [10] was “inactive” each time.
Take `CCCCCCCCCCCSCC(=O)O`: the Potency result in assay [1], in assay [2], in assay [3], in assay [4], in [5] and in [6] was “inactive” throughout. In addition, the Potency result in [7] and in assay [9] was “inactive” in each case.
In the case of `CC(C)OC(=O)c1ccccc1C(=O)OC(C)C`, the Potency entry in assay [1], in assay [2], in assay [3], in [4], in assay [5] and in [6] was “inactive” throughout. For the same molecule, the Potency result in assay [7] and in [9] was “inactive” throughout.
Regarding `CC1CCCO1` (centres undefined), the Potency entry in [1], in assay [2], in assay [3], in assay [4], in [5] and in [6] was “inactive” in each case. The Potency result in assay [7], in assay [8], in assay [9] and in [10] was “inactive” throughout.
Take `CCN(CC)C(=O)/C(C#N)=C/c1cc(O)c(O)c([N+](=O)[O-])c1`: the Potency entry in assay [1], in assay [2], in assay [3], in assay [4], in assay [5] and in assay [6] was “inactive” throughout. The Potency result in assay [7], in assay [8], in assay [9] and in [10] was “inactive” in each case.
As for `SCCc1cnccn1`, the Potency entry in assay [1], in assay [2], in assay [3], in assay [4], in [5] and in assay [6] was “inactive” throughout. Moreover, the Potency result in assay [7], in assay [8], in assay [9] and in assay [10] was “inactive” in each case.
In the case of `CC(=O)OCC(C)C`, the Potency entry in assay [1], in assay [2], in assay [3], in assay [4], in assay [5] and in [6] was “inactive” throughout. Also, the Potency result in assay [7], in assay [8], in assay [9] and in [10] was “inactive” in each case.
Regarding `CC(C)c1ccc(C#N)cc1`, the Potency result in assay [1], in assay [2], in assay [3], in assay [4], in assay [5] and in assay [6] was “inactive” in each case. For the same molecule, the Potency result in assay [8], in [9] and in assay [10] was “inactive” each time. The Potency in [7] is 17.4 µM (active).
